Records with an inconclusive call do not appear. The source made the active and inactive calls. Calls come from the whole dose curve; as a rule, active = well fitted activation curve with a large enough effect; inconclusive = small, poorly fitted or top-dose-only effect; inactive = flat fitted curve, though single readings scatter.

The nature of the assay: qHTS for Inhibitors of Cell Surface uPA Generation: FP59 Counterscreen for Cherry-picked Compounds. Note: 0% is about no effect. The following applies: FP59 anthrax toxin cytotoxicity counterscreen, cells; series mostly up to 115 µM; activity (protection from FP59): at the top concentration.
On to `CC(=O)Oc1ccc(OC(C)=O)c(SCCCCCCl)c1`, for which the “activity (protection from FP59)” value was -1.46% (inactive).
Turning to `CN1CC[C@]23c4ccccc4N[C@H]1[C@]21CCN(C)[C@H]3Nc2ccccc21`, the “activity (protection from FP59)” value was -1.45% (inactive).
For `COC(=O)/C(C#N)=C\c1c(OC)[nH]c2ccccc12`, the “activity (protection from FP59)” value was -1.49% (inactive).
In the case of `CN(C)CCNC(=O)Nc1ccc([N+](=O)[O-])cc1` it was -1.32% (inactive); in that of `CNC(=S)N1C2CCCC1CC(NC(=O)c1ccc(F)cc1)C2` (stereo not drawn), -1.37% (inactive).
Regarding `CCC(C)Nc1cc(C)nc2ncnn12` (stereo not drawn), the “activity (protection from FP59)” value was -1.32% (inactive).
Next, `O=C(O)C(Nc1nc(C(F)(F)F)nc2ccccc12)c1ccccc1` (stereo not drawn): -1.46% (inactive); `Cc1noc(C)c1CSCC(=O)Nc1cc(Cl)ccc1N1CCCCC1`: 7.4% (inactive); `O=C(c1ccc(NC(=S)NCc2ccc(Cl)cc2)cc1)N1CCCCC1`: -0.935% (inactive).
Next, `CCOc1ccc(CCNC(=O)Cc2ccc(NC3=NC4CS(=O)(=O)CC4S3)cc2)cc1OCC` (stereo not drawn): 3.36% (inactive).
In the case of `COc1cccc2c1Oc1ncccc1N(C(=O)CCC(=O)NCc1ccc(C)cc1)C2` it was -1.2% (inactive); in that of `CS(=O)(=O)Nc1cccc(C2=NN(S(=O)(=O)c3ccccc3)C(c3ccco3)C2)c1` (stereo not drawn), -1.08% (inactive); in that of `COc1ccc(/C(N)=N/OC(=O)Cc2ccccc2OC)cc1`, -1.48% (inactive).
Regarding `O=C(CNS(=O)(=O)c1ccc(F)cc1)Nc1ccccc1`, the “activity (protection from FP59)” value was -1.19% (inactive).
Next, `COc1cccc(NC(=S)NCc2ccc3c(c2)cc(C)n3C)c1`: -0.806% (inactive).
With `COc1ccc(CNC(=O)C2CCC(CNS(=O)(=O)c3ccc(C)cc3)CC2)cc1` (stereo not drawn), the “activity (protection from FP59)” value is -1.41% (inactive).
Next, `Cc1ccc(NC(=S)N2CCN(Cc3ccc4c(c3)OCO4)CC2)c(C)c1`: -1.41% (inactive); `C/C(=N\NC(=O)c1ccccc1)c1c(C)[nH]n(-c2ccccc2)c1=O`: -0.532% (inactive).

The values are drawn from PubChem BioAssay AID720517 (National Center for Advancing Translational Sciences (NCATS), 2013).
